Test results from ChEMBL document CHEMBL4888484, “Replenishing the malaria drug discovery pipeline: Screening and hit evaluation of the MMV Hit Generation Library 1 (HGL1) against asexual blood stage Plasmodium falciparum ,using a nano luciferase reporter read-out” (2022).
The whole screen tested about 4,800 compounds, of which about 410 (8.5%) showed an effect of 50% or more. The list comes from a sample in which strong results are over-represented; it also holds similar structures and randomly drawn compounds.

tested on: Plasmodium falciparum; experiment: Confirmatory screen in NF54 pLDH assay, in single point, at 2uM, 72h; assay type: functional, Erythrocyte; conditions: timepoint 72 hour

SMILES	% Inhibition
CCOC(=O)c1nc(-c2cccnc2)cs1	-8%
O=C(NCCCN1CCOCC1)C1C2CCCC21 (stereo not given)	8%
CCc1ccc(CS(=O)(=O)NC(=O)c2cn3ccnc3s2)cc1	4%
O=C(NCCCN1CCOCC1)c1ccc(-c2cnc(NC3CCCCC3)nc2)cc1	-15%
CCOC(=O)c1c(CN2CCOCC2)n(-c2ccc(C)cc2)c2ccc(Oc3nccc(Nc4ccccc4)c3C#N)cc12	7%
CC(NCC(O)Cn1c(-c2ccccc2)c(-c2ccccc2)c2ccc3ccccc3c21)c1ccccc1 (stereo not given)	86%
CC1CCCC(C)N1C(=O)CN(C)c1cccc2cccnc12 (stereo not given)	4%
Brc1cccc2c1OCC[C@@H]2Nc1ncnc2nc[nH]c12	4%
Cc1nn(C)cc1C(=O)N1CCN(c2nncc3ccccc23)CC1	-10%
CN(C)CCCNCc1ccc(Cl)cc1Cl	-7%
CC(=O)Nc1ccc(-c2cn3c4ccccc4ccc3[n+]2C)cc1	67%
O=C(Nc1ccsc1C(=O)NCc1cc(F)cc(F)c1)c1cnccn1	13%
CCCCN(CC)c1ncc(C(=O)Nc2ccc(OCC)cc2)c(N)n1	15%
CN1CCC[C@H](c2nnc3sc(-c4ccc(OCc5ccccc5)cc4)nn23)C1	8%
CC(=O)N[C@H]1CCc2nc(N)sc2C1	13%
O=C(NC[C@H](O)c1ccc(Cl)s1)c1ccsc1	2%
COc1ccc(C(=O)c2c[nH]c(C(=O)NC[C@H]3CCCO3)c2)cc1	3%
O=C1NCCCOc2cccc(c2)[C@H]2c3ccc(cc3CCN2C(=O)CCN2CCOCC2)Oc2ccc(O)c1c2	50%
COc1cccc(Cn2c(=O)c3sccc3n(CC(=O)Nc3ccc4c(c3)OCO4)c2=O)c1	16%
O=C(Nc1ccc(N2CCn3c(nc4cc(Cl)ccc43)C2)cc1)NC1CCCCC1	-13%
N#Cc1ccccc1OCc1csc(-c2ccccn2)n1	6%
COc1cc(NC(=O)Cn2c(=O)n(C)c(=O)c3c2c(-c2ccccc2)cn3C)cc(OC)c1OC	-8%
Cc1ccc(C(=O)Nc2c(C(N)=O)sc3nc(C(F)F)cc(C4CC4)c23)cc1	-9%
CC(=O)Nc1ncc(Br)cc1C	3%
CCN1c2cc(C(=O)NCc3ccccc3)ccc2C(=O)N2CCCC[C@H]21	7%

SMILES	% Inhibition
Oc1nc(N2CCOC3(CCCC3)C2)ncc1F	53%
COCCCNC(=O)C1CCN(c2c(C)n(-c3ccccc3)c(=O)n(CC(C)C)c2=O)CC1	5%
Cc1ccccc1N1CCN(C(=O)c2ccc3ncccc3c2)CC1	9%
CC1(C)Oc2ccc(NC(=O)COc3ccccc3)cc2NC1=O	12%
CCC(C(=O)Nc1cc(C)on1)(C(F)(F)F)C(F)(F)F	9%
COCc1cc2nn(CC(=O)Nc3ccc4c(c3)OCO4)c(=O)n2c(-c2ccccc2)n1	12%
O=C(CN1C(=O)N[C@H](c2ccc(F)cc2)C1=O)Nc1ccc2c(c1)OCCO2	5%
COC(=O)c1c(NC(C)=O)c2cc(NC3CCOCC3)cnc2n1CCc1ccc(OC)cc1	61%
O=C1CCN(C(=O)COc2ccc(-c3ccccc3)cc2Cl)CCN1	-12%
CS(=O)(=O)Nc1nc2ccc(NC(=O)c3cc(-c4ccccc4)nc4ccccc34)cc2s1	3%
COc1cccc(-c2cc(O)cc(CC[C@H]3CCCCN3)c2)n1	89%
CCC(=O)N(CCN(C)C)Cc1c(-c2ccccc2)noc1N1CCCCC1	13%
Cc1cc(C)cc(-n2cc(C(=O)NCCCc3ccccc3)nn2)c1	8%
O=S(=O)(NCc1ccc(C(F)(F)F)nc1N1CCC(C(F)(F)F)CC1)C(F)(F)F	8%
Cc1ccc(N2C(=O)c3ccccc3[C@H]2Nc2nc(C)cs2)nc1	-16%
COc1ccc(NC(=O)c2nc(Nc3ccccc3)c3ccccc3n2)cc1	7%
CCc1c(C(=O)NCc2ccc(CN3CC(C)OC(C)C3)cc2)[nH]c(C)c1C(C)=O (stereo not given)	-27%
CCOc1cccc(NCc2c(N)ncnc2OC)c1	13%
O=c1[nH]c2nc(N3CCCCC3)ncc2c(=O)n1Cc1ccco1	-14%
COc1ccc(C2=NC3=S(N2c2ccccc2)N(C(C)=O)C(C(Cl)(Cl)Cl)N3c2ccccc2)cc1 (stereo not given)	13%
Cc1nnc(-c2ccc3ccn(CC(=O)Nc4ccc(F)c(Cl)c4)c3c2)o1	96%
CN(C)CCNCc1ccc(Cl)c(Cl)c1	-14%
O=C1C[C@H](c2cccnc2)c2cnn(C3CCCC3)c2N1	16%
COc1ccc(-c2[nH]ncc2C(=O)NCC2CCCCC2)cc1OC	6%
COc1ccnc(CN2CCC[C@H](c3nc(-c4ccccc4)c[nH]3)C2)c1OC	82%
